Compounds with a hit are over-represented: about 7.3% of the library has one in this group of screens.
ELG1 genotoxic = qHTS screen for small molecules that induce genotoxicity in human embryonic kidney (HEK293T) cells expressing luciferase-tagged ELG1; HEK293T ELG1-luciferase reporter, luminescence, 16 h; Potency, µM (series often up to 46 µM), hits mostly activators; hit rate 1.3% among 330,000; AID 504466, 2011; further: nearly all actives have a fitted effect of over 60% in size
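Reporter readout depends on ELG1 protein level, which increases with genetic stress. After 16 hr compound exposure at 37 °C, luciferase activity was quantified using ONE-Glo.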
NPC1 prom act = qHTS Assay for NPC1 Promoter Activators. Huh7 NPC1 promoter luciferase reporter, 24 h. Potency, µM (doses to about 9.22 µM), actives largely listed as activators. hit rate 2.4% among 320,000; further: nearly all actives have a fitted effect of over 60% in size
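NPC1 promoter–luciferase Huh7 cells; 24 h compound; luminescence.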
p53 reactivator = qHTS assay for re-activators of p53 using a Luc reporter | AID 504706, 2011 | hit rate 0.063% among 320,000 | Potency, µM (top dose mostly 92.2 µM), usual class: activators | H1299 p53-A138V BP100-luciferase reporter, luminescence, 24 h; further: nearly all actives have a fitted effect of over 45% in size
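p53-null H1299 cells stably carrying temperature-sensitive p53-A138V and a BP100-luciferase reporter were pinned with compounds (4-point, 1:5 series) and held 24 hrs at 37 deg C. Luminescence was read 10 min after detection reagent.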
FLuc modulator = qHTS profiling assay for firefly luciferase inhibitor/activator using purifed enzyme and Km concentrations of substrates (counterscreen for miR-21 project); Luciferin 4-monooxygenase (Photinus pyralis), P08659; purified FLuc, Km substrates, luminescence inhibition; Potency, µM (titrated, usually from 57.5 µM), hits mostly inhibitors; hit rate 6.9% among 360,000; AID 588342, 2011; further: nearly all actives have a fitted effect of over 55% in size
Target sequence (P08659 whole entry, looked up): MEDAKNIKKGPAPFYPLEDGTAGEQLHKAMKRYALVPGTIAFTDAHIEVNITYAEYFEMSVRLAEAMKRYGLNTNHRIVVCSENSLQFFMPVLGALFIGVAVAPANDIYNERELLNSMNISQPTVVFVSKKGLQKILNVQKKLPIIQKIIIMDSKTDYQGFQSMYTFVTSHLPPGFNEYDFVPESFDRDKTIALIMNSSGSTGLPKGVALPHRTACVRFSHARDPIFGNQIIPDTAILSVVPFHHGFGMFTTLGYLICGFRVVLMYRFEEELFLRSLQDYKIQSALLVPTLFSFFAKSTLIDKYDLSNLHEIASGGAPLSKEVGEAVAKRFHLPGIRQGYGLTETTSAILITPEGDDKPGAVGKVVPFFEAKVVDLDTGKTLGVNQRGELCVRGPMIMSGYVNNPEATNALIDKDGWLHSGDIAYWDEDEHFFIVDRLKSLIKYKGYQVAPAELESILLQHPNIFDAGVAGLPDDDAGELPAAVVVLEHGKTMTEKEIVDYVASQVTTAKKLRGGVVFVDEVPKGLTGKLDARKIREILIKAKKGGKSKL
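Purified P. pyralis luciferase (10nM final) with 10uM D-luciferin and 10uM ATP (Km levels) in 50mM Tris acetate pH 7.5, 10mM Mg acetate, 0.01% Tween-20, 0.05% BSA; qHTS 6-point titration, ~60 µM downward; luminescence read.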
Rab9 promoter act = qHTS Assay for Rab9 Promoter Activators; Huh7 Rab9 promoter-luciferase reporter, luminescence, 24 h; Potency, µM (highest dose often 9.22 µM), hits mostly activators; hit rate 2.8% among 320,000; further: nearly all actives have a fitted effect of over 60% in size
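Promoter activation is measured as luciferase luminescence in Huh7 cells stably transfected with a Rab9 promoter–luciferase construct, following 24 h compound exposure at 37 °C and 10 min reagent incubation at ambient temperature.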
SMN2 splice up = qHTS Assay for Enhancers of SMN2 Splice Variant Expression; HEK293 SMN2-luciferase splicing reporter, luminescence, 30-36 h; Potency, µM (series often up to 46.1 µM), most hits filed as activators; hit rate 2.8% among 210,000; AID 1458, 2008; further: nearly all actives have a fitted effect of over 55% in size
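HEK293 cells carry an SMN2 […]–luciferase reporter in which exon 7 inclusion puts luciferase in frame. Cells were plated 10-12 h before compound addition, then incubated 30-36 h at 37C. ONE-Glo luminescence was read; sodium butyrate at 4.5 mM final served as control.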
Of the large screens only hits and unclear results are named; the others gave an inactive call. The call rests on the fitted dose curve; in most records, active means well fitted curve in the direction sought with a large enough effect; inconclusive means small, poorly fitted or top-dose-only effect, or another doubt; inactive means no such curve, though single readings can be large; an effect the other way counts as inactive or inconclusive.

COc1cccc(NC(=O)c2ccccc2Br)c1	ELG1 genotoxic inconclusive, NPC1 prom act 3.98µM, FLuc modulator 15.1µM, Rab9 promoter act 3.55µM (no result: p53 reactivator, SMN2 splice up)
COc1ccc(Nc2cc(C)c3cc([N+](=O)[O-])ccc3n2)cc1	FLuc modulator 17µM (no result: SMN2 splice up)
COc1cccc(-c2cc(C(F)(F)F)n3nc(C(=O)N4CCCCC4c4cccnc4)cc3n2)c1 (stereo unspecified)	FLuc modulator 15µM
CCC(=O)c1ccc(N2CCN(C(=O)c3ccccc3F)CC2)c(F)c1	none
N#CC(CC(=O)O)=C(c1ccccc1)c1ccccc1	none (no result: ELG1 genotoxic, NPC1 prom act, p53 reactivator, FLuc modulator, Rab9 promoter act)
CC1CCC(C(C)C)[C@H](O)C1 (stereo partly specified)	none (no result: ELG1 genotoxic, NPC1 prom act, p53 reactivator, FLuc modulator, Rab9 promoter act)
O=S(=O)(Nc1cccc(-c2ccc(N3CCOCC3)nn2)c1)c1cc(C(F)(F)F)ccc1Cl	FLuc modulator 5.36µM (no result: ELG1 genotoxic, NPC1 prom act, p53 reactivator, Rab9 promoter act, SMN2 splice up)
O=C(COc1ccccc1Cl)NC(=O)NC1CCCCC1	FLuc modulator inconclusive (no result: SMN2 splice up)
CC(C)c1ccc(NC(=S)NN2CCOCC2)cc1	NPC1 prom act inconclusive, p53 reactivator inconclusive, FLuc modulator inconclusive, Rab9 promoter act inconclusive, SMN2 splice up 22.4µM
CCOC(=O)c1[nH]c(C)c(CCC(=O)N2CCN(c3cc(C)ccc3C)CC2)c1C	none (no result: ELG1 genotoxic, NPC1 prom act, p53 reactivator, Rab9 promoter act, SMN2 splice up)
CN(C)c1ccc(CNC(=O)c2cc3ccccn3n2)cc1	none (no result: ELG1 genotoxic, NPC1 prom act, p53 reactivator, Rab9 promoter act, SMN2 splice up)
CCCc1ccc(-c2cc(NC(=O)CSc3n[nH]c(N)n3)n(-c3ccccc3)n2)cc1	ELG1 genotoxic inconclusive, FLuc modulator 4.26µM
COc1cccc(NC(=O)C2=COCCO2)c1	ELG1 genotoxic inconclusive, NPC1 prom act inconclusive, FLuc modulator inconclusive, Rab9 promoter act 3.16µM (no result: SMN2 splice up)
O=C(Nc1ccc2c(c1)OCO2)Oc1ccccc1	FLuc modulator 11µM (no result: ELG1 genotoxic, NPC1 prom act, p53 reactivator, Rab9 promoter act)
CCOc1cccc(/C=C/c2cc(C(=O)O)c3ccccc3n2)c1OC	ELG1 genotoxic inconclusive, NPC1 prom act 2µM, FLuc modulator 1.07µM, Rab9 promoter act 4.47µM (no result: SMN2 splice up)
CCN(CC)C(=O)Cn1c(=O)n(Cc2ccc(C(=O)NCCc3ccc(OC)c(OC)c3)cc2)c(=O)c2ccccc21	none (no result: ELG1 genotoxic, NPC1 prom act, p53 reactivator, Rab9 promoter act)
Cc1ccccc1OCc1nc2c3cnn(C)c3ncn2n1	ELG1 genotoxic 5.8µM, NPC1 prom act 3.98µM, p53 reactivator inconclusive, FLuc modulator inconclusive, Rab9 promoter act 2.82µM, SMN2 splice up inconclusive
CC(C)c1ccc(C(=O)Nc2ccc(CN3CCOCC3)cc2)cc1	FLuc modulator 10.7µM (no result: SMN2 splice up)
O=C(NC1CCCC1)C1CCN(S(=O)(=O)c2ccccc2)CC1	none (no result: SMN2 splice up)
Cc1cc(/C(N)=N/OC(=O)c2cccc(Cl)c2)no1	ELG1 genotoxic inconclusive, FLuc modulator 6.7µM (no result: SMN2 splice up)
C[C@@]12C=CC(=O)C=C1CC[C@H]1[C@H]3CC[C@](O)(C(=O)CO)[C@]3(C)CC(=O)[C@@H]12	none (no result: ELG1 genotoxic, NPC1 prom act, p53 reactivator, FLuc modulator, Rab9 promoter act)
COc1cccc(/C=C/C(=O)Nc2ccc3[nH]c(=O)[nH]c3c2)c1	FLuc modulator 9.53µM, SMN2 splice up inconclusive
CCN1CCN(c2cc(C)c3cc(NC(=O)c4ccc5c(c4)OCO5)ccc3n2)CC1	FLuc modulator inconclusive
Nc1cc(C(=O)O)c(N)c2c1C(=O)c1ccccc1C2=O	FLuc modulator 19µM (no result: SMN2 splice up)
c1ccc2c(c1)CC/C2=N/Nc1nc2ccccc2[nH]1	ELG1 genotoxic inconclusive, NPC1 prom act inconclusive, FLuc modulator 6.7µM, Rab9 promoter act 2.5µM, SMN2 splice up 11µM
COc1ccc2c(c1)O[C@H](c1ccc3c(c1)OCO3)[C@@H](OC(=O)NCc1ccco1)C2=O	none (no result: ELG1 genotoxic, NPC1 prom act, p53 reactivator, FLuc modulator, Rab9 promoter act)
Cc1cc(NC(=O)c2ccccc2F)ccc1-c1nc2ccccc2s1	FLuc modulator 0.67µM (no result: ELG1 genotoxic, NPC1 prom act, p53 reactivator, Rab9 promoter act, SMN2 splice up)
CCOC(=O)N1CCN(C(=O)c2ccc(OC)cc2)CC1	none (no result: SMN2 splice up)
O=C1NC(=Nc2ccccc2Cl)S/C1=C\c1ccc(C(=O)O)cc1	FLuc modulator inconclusive (no result: SMN2 splice up)

High-throughput results (PubChem BioAssay)
